Compound activity deposited in PubChem by Broad Institute.
Rows were chosen to be rich in hits. Some 2.4% of all compounds tested hit in one or more screens of this group.
Wnt act – Wnt/beta-catenin pathway activators, primary screen, cell-based, plate reader, single point | Wnt/beta-catenin reporter cell assay, activator | actives 1.2% (n = 300,000) | activation, % at 9.35 µM | AID 743398, 2014; in the data active = activation above about 30%, passing the limit was not always enough;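 note: 0% = neutral control wells and 100% = positive control wells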
miR-122 sensor – miR-122 Renilla sensor signal increase in Huh7, primary screen, miR-122 inhibitor project, cell-based, single point, plate reader | Huh7 miR-122 Renilla luciferase sensor, 48 h; neutral wells = 0, positive control = 100 | actives 0.3% (n = 340,000) | activation (reporter increase), % at 12.5 µM;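 active = mean replicate activation score at least 90 and every replicate individually at or above 90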;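 note: higher luciferase means less miR-122 activity so hits act as miR-122 inhibitors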
Dyrk1A ADPGlo – rat Dyrk1A kinase inhibitors, primary screen, biochemical, single point, plate reader; Dual specificity tyrosine-phosphorylation-regulated kinase 1A (Rattus norvegicus), Q63470; ADP-Glo luminescence, NFATc1 peptide; inhibition, % at 12.5 µM; actives 0.43% (n = 310,000); AID 504441, 2011;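 note: plate controls were vehicle with enzyme for no effect and no enzyme for full effect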
MITF TRPM1 HTS – activators of MITF-driven TRPM1 promoter reporter, primary screen, cell-based, SK-MEL-5, luciferase, single point; activation, % at 12.5 µM; AID 588334, 2011; actives 0.75% (n = 300,000); SK-MEL-5 TRPM1-promoter luciferase, 24 h; % of positive control, neutral wells = 0;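 active = mean activation of at least 80% with every replicate also reaching 80%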;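 note: 0% = neutral control wells and 100% = parthenolide positive control wells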
INS-1E GSIS act – GLuc luminescence reporter in INS-1E cells, primary screen for activators of glucose-dependent secretion of insulin. INS-1E GLuc reporter insulin secretion, 2-3 h. activation, % at 16.6 µM. actives 0.61% (n = 370,000). AID 743287, 2014;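 active = lowest replicate activation of at least 40%, so every replicate reaches that level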;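 note: 0% = median of neutral control wells and 100% = median of IBMX positive control wells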
NSD2 HMT inh – NSD2 histone methyltransferase inhibitors, primary screen, biochemical, AlphaScreen, single concentration, set 2 | Histone-lysine N-methyltransferase NSD2 (Homo sapiens), O96028 | inhibition, % at 12.5 µM | NSD2 peptide methylation, 120 min | actives 0.54% (n = 310,000)
Starred values were filed as active, the others as inactive; . = no result shown; [ ] = remark or other dose. Cut-off read from the data, not from the text of the source, unless noted: active = inhibition above about 50%; inactive = the rest.

SMILES	Wnt act	miR-122 sensor	Dyrk1A ADPGlo	MITF TRPM1 HTS	INS-1E GSIS act	NSD2 HMT inh
Cc1nn2c(=O)cc(COC(=O)c3c(F)cccc3Cl)nc2s1	50*	-5	3	61	39	.
COc1ccc(C(=O)NCC(=O)OCC(=O)Nc2sccc2C#N)cc1OC	-2	.	7	-6	51*	2
CNC[C@@H]1Oc2cc(C#CC(C)(C)O)ccc2S(=O)(=O)N([C@H](C)CO)C[C@H]1C	.	-2[16.7 µM]	.	.	0	.
Cc1cc(NC(=O)COc2ccccc2C)no1	12	.	0	95*	2	-1
COc1cccc(-c2cnc3c(c2)C(=O)N([C@H](C)CO)C[C@H](C)[C@@H](CN(C)C(=O)CN(C)C)O3)c1	.	-7[16.7 µM]	.	.	45	.
COc1ccc(-c2cc(C(=O)Nc3cc(Cl)ccc3O)no2)cc1	14	-1	3	113*	18	2
CC(=O)Nc1nc(C)c(-c2csc(Nc3cccc([N+](=O)[O-])c3)n2)s1	.	-23	-2	-46	134*	0
CCC(=O)N1[C@H](CO)[C@H](c2ccc(C3=CCCC3)cc2)[C@H]1CNC(=O)CN(C)C	.	0[16.7 µM]	.	.	11	.
CCCNC(=O)C[C@H]1CC[C@@H]2[C@@H](COc3ccc(NC(=O)c4ccc(C(F)(F)F)cc4)cc3C(=O)N2C)O1	.	-45[16.7 µM]	.	.	-10	.
C[C@H](CO)N1C[C@H](C)[C@@H](CN(C)C(=O)Cc2ccccn2)Oc2cc(C#C[C@@H](C)O)ccc2S1(=O)=O	.	-6[16.7 µM]	.	.	41*	.
CC/C(=N\NC(=O)c1ccc2c(c1)OCO2)C12CC3CC(CC(C3)C1)C2	20	181*	0	10	.	-2
C=CCN1C(=O)S/C(=C\c2ccc(N3CCOCC3)cc2C)C1=O	39*	-4	-5	.	.	2
Cc1ccc(NC(=O)CSc2nnc(-c3cccnc3)s2)cc1	-4	-9	5	8	42*	-6
Cc1ccc(N/C=C/c2onc(C)c2[N+](=O)[O-])cc1	40*	-3	-5	113*	-19	-1
CCOC(=O)CSc1nnc(-c2ccccc2NC(=O)c2ccccc2)o1	2	-8	-2	5	54	-4
O=C(NC1CCC1)[C@@H]1[C@@H](CO)[C@@H]2Cn3c(cccc3=O)[C@H]1N2CC1CCCCC1	.	.	.	.	14	.
CO[C@H]1CN(C)C(=O)c2cc(NC(=O)c3ccc(F)cc3)ccc2OC[C@H](C)N(C(=O)CN(C)C)C[C@H]1C	.	.	.	.	6	.
COc1ccc(C2N(c3ccccc3)C(=O)C2(F)F)cc1OC (stereo not drawn)	0	-7	0	3	44*	-3
Cc1cc(C)cc(OCC(=O)O/N=C(\N)c2ccccn2)c1	.	9	-12	25	-13	0
CO[C@@H]1CN(C)C(=O)c2cc(NS(=O)(=O)Cc3ccccc3)ccc2OC[C@H](C)NC[C@@H]1C	.	.	.	.	8	.
CCOCCCNC(=O)c1cc2c(s1)-c1ccccc1SC2	0	0	18	18	5	1
Cc1ccc2cc3cc(C(=O)NCCN4CCOCC4)oc3nc2c1	0	-3	0	-2	.	-3
CCCCCc1cc(=O)oc2c(C(CCN3CCCCC3)c3cc(OC)c(OC)c(OC)c3)c(OC)cc(OC)c12 (stereo not drawn)	-14	-11	11	-87	59*	.
CC(C)CC#Cc1ccc([C@H]2[C@@H](CO)N3C(=O)CN(C(=O)Nc4ccc(F)cc4)C[C@@H]23)cc1	.	.	.	.	-23	.
CCOC(=O)C(C)Oc1cccc2c(=O)n(CC(=O)NCc3ccccc3)ccc12 (stereo not drawn)	-3	49	-1	-48	5	-7
SMILES	Wnt act	miR-122 sensor	Dyrk1A ADPGlo	MITF TRPM1 HTS	INS-1E GSIS act	NSD2 HMT inh
COc1ccc2c3c(n(C)c2c1)[C@@H](CO)N(C(C)=O)CC31CN(C(=O)c2ccccc2)C1	.	.	.	.	17	.
COc1cccc(NC(=O)n2ncc3c(C)cccc32)c1	45*	.	3	9	4	0
O=C(Nc1ccccc1C(=O)Nc1ccc(Br)cn1)c1ccccc1Cl	0	1	.	9	-3	-9
C[C@@H]1CN([C@@H](C)CO)C(=O)c2cc(NC(=O)C3CCCCC3)ccc2O[C@@H](C)CCCCO[C@@H]1CN(C)C(=O)NC1CCCCC1	.	46[16.7 µM]	.	.	-10	.
O=C(C[C@@H]1C=C[C@H](NC(=O)Nc2ccccc2)[C@H](CO)O1)NCc1ccccn1	.	17[16.7 µM]	.	.	0	.
COc1ccc(CC(=O)OCN2C(=O)c3ccccc3C2=O)cc1OC	10	.	-3	3	62*	-3
CCc1cc2ccccc2nc1SCC(=O)Nc1cc(C)on1	.	-5	-3	-8	.	0
CC(C)COC(=O)N1C[C@H](O)C[C@H]1C(=O)Nc1ccc(Cl)cc1	0	0	3	.	120*	-3
O=C(C[C@H]1CC[C@H](NC(=O)c2ccccn2)[C@H](CO)O1)NCc1cccc(F)c1	.	.	.	.	7	.
CCc1ccc(/C=N/NC(=S)NCCc2ccccc2)cc1	.	5	-1	-10	41*	1
O=C(Nc1nc(-c2ccc3c(c2)OCO3)cs1)C1CC1	-1	1	24	93*	0	.
CCCNC(=O)[C@H]1[C@H](CO)[C@H]2Cn3c(cccc3=O)[C@@H]1N2S(=O)(=O)c1ccccc1C	.	-5[16.7 µM]	.	.	3	.
Oc1ccc(-c2nccc(-c3ccc(F)cc3)n2)cc1	17	-3	15	92*	11	-2
CNC[C@@H]1OCCCC[C@H](C)Oc2ccc(NC(=O)NC3CCCCC3)cc2C(=O)N([C@H](C)CO)C[C@@H]1C	.	-5[16.7 µM]	.	.	4	.
CC(C)(C)c1ccc(C(=O)NC(=S)N2CCOCC2)cc1	34*	-10	0	104*	-9	-4
CN(CC(=O)N1CCc2[nH]c3ccc(F)cc3c2C1)CC1OCCO1	-3	.	.	.	.	-3
Nc1ccc2c(c1)N1CCN=C1S2	.	-6	-2	6	.	0
C[C@@H]1CN([C@@H](C)CO)C(=O)CCCn2cc(nn2)CO[C@H]1CN(C)S(=O)(=O)c1cccs1	-2	1	.	.	2	.
O=[N+]([O-])c1ccccc1/C=C\C=N\N1CCN(c2ccccc2)CC1	25	-3	5	13	-5	93*
CCCOC(=O)Nc1ccc(S(=O)(=O)Nc2ncccn2)cc1	0	4	5	15	54*	-2
